Our source for the growth values is PubChem BioAssay (NCI).

The panel holds about 83,000 compounds, 20% with a hit somewhere; the sample as a whole holds those more often.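 The endpoint reported here, percent growth, reads 100 for growth as untreated, 0 for no net growth and -100 for all cells dead.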 Values without a mark were called inactive. Active and inactive are the calls of the source. How the source made its calls: active means growth percent below 10; inactive means the rest.

The test system of this test is BT-549 breast. Briefly: NCI-60 one-dose screen, 48 h (100 = growth as untreated, 0 = no growth, -100 = all killed). The conditions noted are these: 10 µM unless noted.
In the case of `O=C(COc1ccc(/C=C2\SC(=O)NC2=O)cc1)Nc1ccc(C(=O)/C=C/c2cc3ccccc3nc2Cl)cc1`, the growth is 67.7%.
As to `CC(C)Sc1nc(NC2CC2)c(C#N)c(-c2ccccc2)n1`, the growth is 105%.
For `O=C(COc1cccc2cccnc12)Nc1ccc(C(=O)/C=C/c2ccc(Cl)cc2)cc1`, the growth was 87.9%.
Turning to `Oc1ccc(CSc2nnc(-c3ccc(Br)cc3)n2-c2ccccc2)c2cccnc12`, the growth is 40.3%.
Next, `COc1ccccc1N1CCN(C2=NN=C(c3cccc(Cl)c3)c3ccccc3C2)CC1`: 50.5%; `O=C1/C(=C/c2ccc([N+](=O)[O-])cc2)SC(=Nc2ccccc2)N1Nc1ccccc1`: 95.6%; `COc1ccc([C@H]2c3[nH]c4ccccc4c3C[C@@H]3C(=O)N(C4CCN(Cc5ccccc5)CC4)CC(=O)N23)c(OC)c1`: 86.1%.
With `CC1OC(O[C@@H]2[C@H](O)C(CO)OC(O[C@H]3COC(O[C@H]4CC[C@]5(C)[C@H]6CC[C@]78OC[C@@]9(CCC(C)(C)C[C@H]97)[C@H](O)C[C@@]8(C)[C@]6(C)CC[C@H]5C4(C)C)[C@@H](OC4OC(CO)[C@@H](O)[C@@H](O)[C@@H]4O)[C@@H]3O)[C@H]2OC2OC[C@@H](O)[C@@H](O)[C@@H]2O)[C@@H](O)[C@@H](O)[C@H]1O` (stereo partly drawn), the growth is -69.2% (active).
Next, `N#Cc1c(-c2cccs2)cc(-c2cnccn2)nc1SCC(=O)NNC(=S)Nc1ccc(F)cc1`: 118%; `O=C1NC(=O)c2c1c1c3ccccc3ccc1c1[nH]c3ccccc3c21`: 7.84% (active).
The result for `COc1ccc(-c2ccc3c4c(cccc24)C(=O)N(N2C(=O)c4cccc5cccc(c45)C2=O)C3=O)cc1` reads 106%; that for `NS(=O)(=O)c1ccc(Nc2nc(N/N=C/c3ccc(C(F)(F)F)cc3)nc(Nc3ccccc3)n2)cc1`, 48.9%.
Turning to `COc1cc(CNC(=O)/C=C/c2ccccc2)ccc1OCC(=O)NO`, the growth is 107%.
Next, `NS(=O)(=O)c1ccc(Nc2nc(N/N=C/c3ccc(F)cc3)nc(Nc3ccccc3)n2)cc1`: 67.2%; `C=C1C(=O)O[C@@H]2C[C@@H](C)[C@H](OC)CC(=O)[C@](C)(OC(C)=O)C[C@H](OC(=O)/C(C)=C\C)[C@@H]12`: 83.7%.
On to `O=C(c1ccc(O)cc1)[C@@H]1[C@@H]2CCCN2[C@@]2(C(=O)N(C(=O)c3ccc(F)cc3)c3ccccc32)[C@H]1c1ccc(F)cc1`, for which the growth is 98.5%.
`Cc1ccc(-n2cc(/C=C/C(=O)c3ccc(S(C)(=O)=O)cc3)c(-c3ccc(S(C)(=O)=O)cc3)n2)cc1`: the growth was 91.5%.
Next, `Cc1ccc(Cc2cnc(NC(=O)/C(C#N)=C/c3ccc(-c4ccc(Cl)cc4)o3)s2)cc1`: 96.7%; `C=C(C)C(=O)O[C@H]1C[C@@]2(C)OC(=CC2=O)/C(C)=C\[C@H]2OC(=O)C(=C)[C@H]12`: -9.12% (active).
As to `CCN(CC)CCN1C(=O)c2c(c3c4cc(Br)ccc4[nH]c3c3ccc4ccccc4c23)C1=O`, the growth is 61.8%.
The result for `Oc1ccc(CSc2nnc(-c3ccc(Oc4ccccc4)cc3)o2)c2cccnc12` reads 49.8%; that for `O=C1c2c(c3c4cccnc4[nH]c3c3ccc4ccccc4c23)C(=O)N1CCN1CCOCC1`, 65.6%; that for `O=c1[nH]c(CCl)nc2c1cnn2-c1ccccc1`, 94.1%.
As for `C=C1C(=O)O[C@@H]2/C=C(/C)C3=CC(=O)[C@@](C)(C[C@H](OC(=O)/C(C)=C\C)[C@@H]12)O3`, the growth is 27.9%.
For `O=C1CC2(CCOCC2)Oc2ncccc21`, the growth is 105%.
Take `O=C(Nc1ccc(F)cc1)c1cc(-c2ccc(F)cc2F)ccc1O`: the growth was -10.3% (active).
Consider `COc1ccc(/C=N\NC(=O)c2ccc3nc(-c4ccc(Br)cc4)[nH]c3c2)cc1`, for which the growth is 65.8%.
Next, `O=C(O)c1ccc(-n2cc(CNc3ccc(Cl)cc3)c(-c3ccc(F)cc3)n2)cc1`: 101%; `COc1cc(/C=N/n2cnc3oc(-c4ccccc4)cc3c2=N)cc(CN2CCCC2)c1O`: 129%.
For `CCOC(=O)c1c(NCC(=O)Nc2cccc(Cl)c2)sc2c1CCCC2`, the growth was 70.1%.
The result for `Cc1ccc(-c2csc(N/N=C/c3nc4ccccc4n3C3CC3)n2)cc1` reads 73.1%; that for `C#C[C@]1(O)CC[C@H]2[C@@H]3CC=C4c5sc(Nc6cccc(C)n6)nc5CC[C@]4(C)[C@H]3CC[C@@]21C`, 23.1%; that for `COc1ccc(-c2nc(SCC(C)C)nc(N/N=C\c3cccc([N+](=O)[O-])c3)c2C#N)cc1`, 64.1%.
For `C=C1C(=O)O[C@@H]2C[C@@H](C)CCC(=O)[C@](C)(OC(C)=O)C[C@H](OC(=O)/C(C)=C\C)[C@@H]12`, the growth is 80.3%.
The result for `C=C1C(=O)O[C@@H]2C[C@@H](C)/C=C\C(=O)[C@](C)(OC(C)=O)C[C@H](OC(=O)/C(C)=C\C)[C@@H]12` reads -9.56% (active).
As to `CCCCCCNC(=O)Oc1ccc(/C(=C(/C)c2ccc(OC)cc2)c2ccc(OCCN3CCCC3)cc2)cc1`, the growth is 84.3%.
The result for `CN(C)c1ccc(/C=N/Nc2nc(N/N=C/c3ccc(N(C)C)cc3)nc(N3CCOCC3)n2)cc1` reads 106%; that for `COc1ccc(-c2oc3cc(O)cc(O)c3c(=O)c2OC)cc1O`, 40.3%.
